Source: PubChem BioAssay
An excerpt weighted towards active compounds, which were near 11% of everything screened.
hNpr1 antagonist = blocks ANP-stimulated signaling of human Npr1 receptor | 76,000 compounds, 1.6% hits | Potency, µM (highest dose often 46.3 µM), for the others: top-dose activity change, negative = inhibition, usual class: inhibitors | HEK293 hNpr1 GloSensor cGMP, ANP-stimulated luminescence | P16066; calls by dose curve; note: nearly all actives have a fitted effect of over 60% in size
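HEK293 cells stably expressing human Npr1 and cGMP GloSensor pGS-40F, loaded 2 h with 2% GloSensor reagent, given compound 30 min at room temperature. Luminescence read before and 20 min after 0.1 nM hNppA.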
NIH3T3 tox = NIH 3T3 cell cytotoxicity | 94,000 compounds, 4.3% hits | NIH 3T3 viability, CellTiter-Glo ATP luminescence, 48-72 h | Potency, µM (titrated, usually from 96.7 µM), for inactives: at the highest dose activity change, negative = cytotoxicity, hits mostly inhibitors; note: nearly all actives have a fitted effect of over 55% in size
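Cytotoxicity is measured as loss of cellular ATP: NIH 3T3 cells (400/well) are exposed to compound for 48 or 72 hr at 37 °C, then CellTiter-Glo luminescence is imaged after 10 min at room temperature.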
HEK293 tox = cytotoxic compounds in HEK 293 cells. Potency, µM (top dose mostly 115 µM), for inactives: at the highest dose activity change, negative = cytotoxicity, most hits filed as inhibitors. AID 1345083. 94,000 compounds, 6.6% hits. HEK 293 viability, ATP luminescence (CellTiter-Glo), 48-72 h; note: nearly all actives have a fitted effect of over 60% in size
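HEK 293 cells at 250 cells/well were exposed to compounds by pintool transfer for 48 or 72 hr at 37 degree Celsius, 5% CO2. Viability was read as ATP-coupled luminescence with CellTiter-Glo after 10 min at room temperature.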
Luciferase inh = inhibitors of firefly (Photinus pyralis) luciferase. P08659. purified P. pyralis luciferase, luminescence, biochemical. Potency, µM (top dose mostly 115 µM), hits mostly inhibitors. 76,000 compounds, 2.5% hits. AID 1347043; note: nearly all actives have a fitted effect of over 65% in size
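Cell-free enzyme assay, 10nM P. pyralis luciferase, luciferin and ATP each at 10uM. Inhibition profiled over a 6-point titration, read as luminescence.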
The depositor's hits bear a star; i = inactive; ? = inconclusive; / = no result shown; [ ] = remark or other dose. Unless noted, calls come from the whole dose curve; as a rule, active = well fitted curve in the direction sought with a large enough effect; inconclusive = small, poorly fitted or top-dose-only effect, or another doubt; inactive = no such curve, though single readings can be large; an effect the other way counts as inactive or inconclusive. % is set by controls: 0 for no effect and ±100 for the full control effect; potency is the fitted concentration of half-maximal effect.

SMILES | hNpr1 antagonist | NIH3T3 tox | HEK293 tox | Luciferase inh
CC(C)c1ccc(OCC(=O)c2ccc3c(c2)N(CCCC(=O)N2CCOCC2)C(=O)CO3)cc1 | -17.5% | 31.6µM* | 31.6µM* | ?
COCCn1c(=O)n([C@H]2CCCN(C(=O)Cc3cccc(F)c3)C2)c2ncccc21 | 7.1% | 2.7% | i | i
O=C(NC1CN(c2ccnc3ccnn23)C1)C1CC1 | / | -3.7%[138 µM] | 0.2%[172 µM] | /
COc1ccccc1-c1cccc(C(=O)N2CCC[C@H]2C(=O)NCc2ccccc2F)c1 | / | -25.5% | ? | /
Cc1ccc(C2Cn3nnc(C(=O)N4CCC(C(=O)NC5CCCC5)CC4)c3CO2)cc1 (centres undefined) | 1.0% | i | 6.3% | 11.2µM*
Cc1ccc(NC(=O)N2Cc3[nH]cnc3C[C@H]2c2nc(-c3ccc(C)cc3)no2)cc1 | -23.2%[70.6 µM] | 100µM* | ? | 31.6µM*
O=C(NCc1cnccn1)c1ccc(-c2ncc3cnc(-c4cccc(F)c4)cn23)cc1 | 0.7%[70.6 µM] | ? | ? | i
COc1cccc(C(=O)N2CCC(C(=O)N3CCC(N4CCCC4=O)CC3)CC2)c1 | / | -26.5% | -3.2% | /
Cn1cc(CN2CCNc3cc(Nc4ccccc4)ncc3C2)cn1 | 1.0%[70.6 µM] | ? | -60.3%[172 µM] | 28.2µM*
COc1ccc(-c2[nH]nc3ncc(C(=O)NCC(C)C)nc23)c(C)c1 | -8.5%[70.6 µM] | ? | ? | i
CC(C)Cn1ccc2c(NC(=O)C[C@H]3NC(=O)c4ccccc4NC3=O)cccc21 | -13.2% | 28.2µM* | ? | i
C[S+](=O)([O-])N1CCC(Cn2ccc3c(N4CCOCC4)nc(-c4cccc5[nH]ncc45)cc32)CC1 | -16.9% | 10µM* | ? | i
CCn1nc(-c2ccc3c(c2)OCCO3)nc1N(C)C | 0.0% | -9.6% | -9.4% | 39.8µM*
COc1ccc(-c2cc(N3CCC(NC(=O)c4ccc(C)c(C)c4)CC3)n[nH]2)cc1 | 0.0% | ? | ? | i
CCOc1ccccc1CN1CCC2(CCN(C(=O)C3CC3)CC2)Oc2ccccc21 | 15.6% | 25.1µM* | 44.7µM* | i
Clc1ccc(-c2cnc([C@@H]3COCCN3Cc3c[nH]c4ccccc34)[nH]2)s1 | ? | 79.4µM* | 70.8µM* | i
